Assay outcomes (PubChem)
miR-122 inh: raises miR-122 sensor activity in Huh7 cells | hit rate 0.14% among 340,000 | AID 623901 | Huh7 psiCHECK-miR122 Renilla luciferase sensor, 48 h | activation, % at 12.5 µM;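 active = mean activation of 30% or more, with every replicate also reaching 30%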;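 also: 0% = median of neutral control wells and 100% = median of positive control wells; higher luciferase signal means stronger suppression of miR-122 activity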
Starred values were filed as active, the others as inactive. The full list was thinned out, with hits kept by preference.

SMILES | miR-122 inh
C/C=C/c1ccc2c(c1)O[C@@H](CN(C)C(=O)c1cccnc1)[C@H](C)CN([C@@H](C)CO)S2(=O)=O | -7
C[C@@H](O)C#Cc1ccc2c(c1)O[C@H](CN(C)C(=O)c1ccncc1)[C@@H](C)CN([C@@H](C)CO)S2(=O)=O | -10
Cc1ccccc1-c1cnc2c(c1)C(=O)N([C@H](C)CO)C[C@@H](C)[C@@H](CN(C)C(=O)c1ccccc1)O2 | 5
C[C@H](CO)N1C[C@H](C)[C@H](CN(C)CC2CCOCC2)Oc2cc(C#Cc3cccnc3)ccc2S1(=O)=O | 3
C[C@@H]1CN([C@H](C)CO)S(=O)(=O)c2ccc(-c3ccccc3)cc2O[C@H]1CN(C)C(=O)C1CCCCC1 | -95
COc1cccc(-c2ccc3c(c2)O[C@H](CN(C)C(=O)C2CCCCC2)[C@@H](C)CN([C@@H](C)CO)S3(=O)=O)c1 | -41
C[C@@H]1CN([C@@H](C)CO)C(=O)c2cc(-c3cccc(F)c3)cnc2O[C@@H]1CN(C)C(=O)c1cccc(F)c1 | 5
Cc1oc(-c2ccc(Cl)cc2)nc1CN1CCCC(C(=O)NCc2ccco2)C1 (stereo not given) | 39*
COCC#Cc1cnc2c(c1)C(=O)N([C@H](C)CO)C[C@H](C)[C@H](CN(C)C(=O)Nc1c(C)noc1C)O2 | -22
C[C@@H]1CN([C@H](C)CO)C(=O)Cc2cc(NC(=O)Nc3cccc4ccccc34)ccc2O[C@@H]1CN(C)C(=O)NC1CCCCC1 | -121
C[C@H](O)C#Cc1ccc2c(c1)O[C@H](CN(C)C(=O)c1ccncc1)[C@H](C)CN([C@H](C)CO)S2(=O)=O | 14
C[C@H]1CN([C@@H](C)CO)C(=O)c2cccc(NC(=O)C3CC3)c2O[C@@H]1CN(C)Cc1ccc(C(F)(F)F)cc1 | -113
CCn1c(Cl)c(C=O)s/c1=N\S(=O)(=O)c1ccccc1 | 72*
CCOc1ccc(-c2cc(N)n(S(=O)(=O)c3ccc(OC)c(OC)c3)n2)cc1 | -92
CCCNC(=O)N1C[C@H](C)[C@@H](OC)CN(C)C(=O)c2cc(NS(=O)(=O)CC)ccc2OC[C@@H]1C | 2
C[C@@H]1CN([C@@H](C)CO)C(=O)c2cc(C#Cc3ccc(F)cc3)cnc2O[C@H]1CN(C)CC1CCOCC1 | 6
COCC(=O)Nc1ccc2c(c1)OC[C@@H](C)NC[C@@H](C)[C@@H](OC)CN(C)C2=O | 0
C[C@@H]1CN([C@@H](C)CO)C(=O)Cc2cc(NC(=O)NC3CCCCC3)ccc2O[C@H]1CN(C)Cc1ccncc1 | 3
C[C@@H]1CN([C@@H](C)CO)S(=O)(=O)c2ccc(-c3ccncc3)cc2O[C@H]1CN(C)C(=O)Nc1ccc(F)cc1 | 7
COCC#Cc1ccc2c(c1)O[C@@H](CN(C)C(C)=O)[C@@H](C)CN([C@@H](C)CO)S2(=O)=O | 9
CN(C)CCCNC(=O)C[C@@H]1CC[C@H]2[C@H](COc3ccc(NC(=O)c4cccc(F)c4)cc3C(=O)N2C)O1 | 42*
C[C@H](CO)N1C[C@H](C)[C@H](CN(C)C(=O)Nc2ccc(F)cc2)Oc2ncc(-c3cccnc3)cc2C1=O | 6
COc1cccc(CNC(=O)C[C@H]2CC[C@@H]3[C@@H](COc4ccc(NC(C)=O)cc4C(=O)N3C)O2)c1 | 53*
CNC[C@@H]1Oc2ncc(-c3ccc(C#N)cc3)cc2C(=O)N([C@H](C)CO)C[C@@H]1C | 4
COCC(=O)N(C)C[C@H]1Oc2ncc(C#Cc3ccccc3OC)cc2C(=O)N([C@H](C)CO)C[C@H]1C | 9
SMILES | miR-122 inh
C[C@H]1CN([C@@H](C)CO)S(=O)(=O)c2ccc(-c3ccc(C(=O)N(C)C)cc3)cc2O[C@H]1CN(C)C | 5
C/C=C/c1ccc2c(c1)O[C@H](CN(C)C(=O)c1cnccn1)[C@H](C)CN([C@@H](C)CO)S2(=O)=O | 44*
C[C@H](CO)N1C[C@H](C)[C@H](CN(C)Cc2cncnc2)Oc2cc(-c3ccccc3)ccc2S1(=O)=O | 2
C/C=C/c1cnc2c(c1)C(=O)N([C@H](C)CO)C[C@H](C)[C@@H](CN(C)S(=O)(=O)c1ccc(C)cc1)O2 | -17
COc1cc2nc(C3CCC3)n(NC(=O)C3CCCC(OC)C3)c(=O)c2cc1OC (stereo not given) | 34*
COc1cccc(-c2cnc3c(c2)C(=O)N([C@@H](C)CO)C[C@@H](C)[C@@H](CN(C)CC2CCOCC2)O3)c1 | 2
COc1ccccc1-c1ccc2c(c1)O[C@@H](CN(C)S(=O)(=O)c1ccccc1)[C@@H](C)CN([C@@H](C)CO)S2(=O)=O | 1
C[C@@H]1CN([C@H](C)CO)S(=O)(=O)c2ccc(-c3cncnc3)cc2O[C@@H]1CN(C)C(=O)Cc1ccncc1 | 5
Cc1cc(C)cc(Oc2ccc(NC(=O)C3CC=CCC3C(=O)O)cc2)c1 (stereo not given) | 32*
C[C@@H]1CN([C@@H](C)CO)S(=O)(=O)c2ccc(C#C[C@@H](C)O)cc2O[C@H]1CN(C)Cc1cccnc1 | 8
C[C@H](CO)N1C[C@H](C)[C@H](CN(C)Cc2ccc(C(=O)O)cc2)Oc2ncc(-c3ccc(F)cc3)cc2C1=O | -22
C[C@H](CO)N1C[C@H](C)[C@H](CN(C)C(=O)c2cccnc2)Oc2ncc(Br)cc2C1=O | 2
CCN(CC)c1ccc(C(=C2C=CC(=[N+](CC)CC)C=C2)c2ccc(N(CC)CC)cc2)cc1 | 38*
C[C@H](CO)N1C[C@H](C)[C@@H](CN(C)CC2CCCCC2)Oc2c(NS(=O)(=O)c3cccs3)cccc2C1=O | 33*
C[C@H](O)C#Cc1ccc2c(c1)O[C@H](CN(C)CC1CCOCC1)[C@@H](C)CN([C@@H](C)CO)S2(=O)=O | -3
